About 320 (15%) of roughly 2,100 compounds were called active. Another 52% or so got no clear call; they are omitted. This is one part of the list. Values without a mark were called inactive. The call rests on the fitted dose curve; in most records, active means well fitted cell-killing curve with a large enough effect; inconclusive means small, poorly fitted or top-dose-only effect, or effect the other way; inactive means flat fitted curve, though single readings scatter.
Assay: Viability Counterscreen for CMV-Luciferase Assay of Inhibitors of ATXN expression; further: nearly all actives have a fitted effect of over 55% in size
Conditions: HEK-293 CMV-luciferase cells viability, protease fluorescence, 24 h; activity change, negative = cytotoxicity: at the top concentration
Description: PI: Daniel Scoles Ph.D. University of Utah School of Medicine, Salt Lake City, Utah MLPCN Grant: NS073009 Spinocerebellar ataxia type 2 (SCA2) is a multisystem neurodegenerative disease caused by a dominantly acting mutation leading to expansion of a polyQ domain in the ataxin-2 protein (ATXN2). SCA2 patients develop progressive ataxia and later lose function in other neuronal systems. Prominent parkinsonian signs develop in some patients. Like many neurodegenerative disorders, no symptomatic or disease-modifying treatments are known. The primary objective of the proposed research is to identify compounds inhibiting ATXN2 expression and to test them for efficacy in SCA2 mouse models. We have developed a cell-based assay paired with an in vivo mouse model using identical luciferase expression constructs. This approach takes advantage of an ATXN2-luciferase transgene, with the luciferase gene flanked by the upstream and downstream portions of the ATXN2 gene. Here we describe a 5-7 dose quantitative high thoroughput screen (qHTS) for compounds lowering ATXN2 expression. We screened the NIH Molecular Libraries Small Molecule Repository (MLSMR) and NCGC's mechanistically annotated (MIPE) and drug repurposing (NPC) collections of compounds for lowering expression of an ATXN2-luciferase reporter in HEK-293 cells. The assay is a multiplexed cell viability assay to ensure target reduction in the absence of cytotoxicity. Secondary qHTS assays included a CMV-luciferase reporter expressed in HEK-293 cells as well as a biochemical assay using recombinant luciferase to detect inhibitors of the reporter enzyme. Compounds that inhibit ATXN2 expression but is not cytotoxic were selected for confirmatory and secondary screens.
PROTOCOL TABLE (as described by Inglese J, Shamu CE and Guy RK. 2007) SEQUENCE No. (e.g., 1, 2, 3, etc.); […] (e.g., Cells, Incubation, Reagent, etc.); VALUE; DESCRIPTION. 1; Cells; 4 uL; white, solid bottom, 1536-well Greiner assay plate. 2; Incubation; 2 hr; 37 degree C in 5% humidified CO2. 3; Compounds; 23 nL; Kalypsis pintool (Wako USA) equipped with a 1536-well pin head. 4; Incubation; 24 hr; 37 degree C in 5% humidfified CO2. 5; Reagent; 1 uL; Gly-Phe-7-Amino-4-trifluoromethylcoumarin. 6; Incubation; 30 min; 37 degree C in 5% humidfified CO2. 7; Detection; Fluorescence; Viewlux plate reader (PerkinElmer). 8; Reagent; 3 uL; SteadyGlo luciferase solution (Promega). 9; Incubation; 5 min; room temperature. 10; Detection; Luminescence; ViewLux plate reader (PerkinElmer). NOTES (numbers refer to Sequence numbers above) 1. HEK-293 cells expressing CMV-luciferase reporter (designated as SC cells) were suspended in phenol-red free DMEM and dispensed in assay plates using a Multidrop Combi dispenser (Thermo Fisher Scientific). 2. Assay plates were incubated. Evaporation was prevented by covering assay plates with metal lids containing holes to allow gas diffusion. 3. Compounds were added in a dose response manner with the final concentrations of 57, 11.4, 2.28, 0.46, 0.091, 0.018, 0.0037 uM. Vehicle-only plates, with DMSO being pin-transferred to columns 5-48, were inserted uniformly at the beginning and the end of each library to monitor and record any shifts in assay performance. 5. 125 uM Gly-Phe-7-Amino-4-trifluoromethylcoumarin (MP Biomedicals) working concentration was used at a final concentration of 25 uM. 7. To assess cell viability; the assay plates were read using the ViewLux high-throughput CCD imager (PerkinElmer), wherein single end-point fluorescence measurement was acquired (excitation 405/10; emission 540/25 nm). 8. Detection reagent SteadyGlo Luciferase (Promega) was added to the assay plate. 10. Luminescence is then measured on the ViewLux imager equipped with a clear emission filter using a 2 sec exposure. […]
On the % scale 0 is the no-effect control and ±100 the full control effect; potency means the concentration at half of the fitted maximal effect.

| Compound | activity change, negative = cytotoxicity | Potency |
| --- | --- | --- |
| O=C(C1CCC(CNS(=O)(=O)c2cccs2)CC1)N1CCN(c2ccc(F)cc2)CC1 (centres undefined) | 3.95% |  |
| O=c1oc2ccccc2c(O)c1Cc1cc(Cl)c2cccnc2c1O | 15.7% [at 57.5 µM] |  |
| C=CCn1c(C)c(/C=C/c2cc[n+](C)cc2)c2ccccc21 | 5.96% |  |
| Nc1c(C(=O)NCc2ccccc2)c2nc3ccccc3nc2n1-c1ccc2c(c1)OCO2 | -14.7% |  |
| CN(C)C(CNC(=O)c1cccc(S(=O)(=O)N2CCN(c3ccc(F)cc3)CC2)c1)c1ccccc1 (centres undefined) | -28.6% [at 57.5 µM] |  |
| COc1ccc(-c2csc(N(CCCN3CCOCC3)C(=O)c3ccco3)n2)cc1 | -15.1% |  |
| CCc1sc(C(=O)Nc2nc(-c3ccccn3)cs2)cc1C |  | 11.2 µM (active) |
| CC(C)COCc1ccc(O)c2ncccc12 | -13.8% |  |
| O=[N+]([O-])c1ccccc1S(=O)(=O)Nc1cccc2cccnc12 |  | 11.2 µM (active) |
| CC(C)(C)c1ccc(OCCn2nc(C(=O)O)c3ccccc3c2=O)cc1 | -4.92% [at 57.5 µM] |  |
| O=C(N/N=C/c1ccccc1O)C1CCCC1 | -25.6% [at 57.5 µM] |  |
| Cc1cc(C)nc(NNS(=O)(=O)c2ccc(F)c(Cl)c2)n1 | -11.6% |  |
| COc1ccccc1-n1c(-c2ccccc2)c[n+]2c1CCc1ccccc1-2 |  | 10 µM (active) |
| CNc1ccc(Br)cc(C(=O)/C=C/c2ccc3c(c2)OCO3)c1=O | -14.4% |  |
| O=C(NN=C1CCCC1)c1cc(-c2ccc(F)cc2)nc2ccccc12 | 15.3% [at 57.5 µM] |  |
| COc1cccc(C(=O)Nc2nc(-c3ccc(S(=O)(=O)N4CCOCC4)cc3)cs2)c1 | -15.2% |  |
| c1ccc(Nc2nc(N3CCCCC3)nc(N3CCNCC3)n2)cc1 | 3.96% [at 57.5 µM] |  |
| CCOC(=O)c1c(NC(=O)COC(=O)Cn2cnc3ccccc32)sc(C)c1C | 2.43% [at 57.5 µM] |  |
| O=c1nc(N/N=C/c2ccccn2)cn[nH]1 |  | 7.94 µM (active) |
| CC(=O)c1ccc(NC(=O)COC(=O)c2c3c(nc4ccccc24)/C(=C\c2cccs2)CCC3)cc1 | -7.02% [at 57.5 µM] |  |

| Compound | activity change, negative = cytotoxicity | Potency |
| --- | --- | --- |
| CC(C)(C)c1ccc(Oc2ccc(N)cc2)cc1 | -10.3% [at 57.5 µM] |  |
| [O-][n+]1onc2c1CCc1c-2nn(-c2ccccc2Cl)[n+]1[O-] |  | 25.1 µM (active) |
| CC[C@H]1CN2CCc3cc(OC)c(OC)cc3C2C[C@@H]1C[C@H]1NCCc2cc(OC)c(OC)cc21 (some centres undefined) |  | 0.316 µM (active) |
| CCCCCn1c(=N)n(CC(O)COc2ccccc2OC)c2ccccc21 (centres undefined) |  | 3.16 µM (active) |
| CC1(C(=O)NC2CCN(Cc3ccccc3)CC2)CCN1Cc1ccc2ccccc2c1 (centres undefined) | -17.7% |  |
| CC(Oc1ccc(F)cc1)C(=O)Nc1nc(-c2ccccn2)cs1 (centres undefined) |  | 7.94 µM (active) |
| O=C(Nc1cccc(S(=O)(=O)N2CCOCC2)c1)c1ccc2c(=O)n3c(nc2c1)CCCCC3 | -20.1% |  |
| COc1ccc(-c2c[n+]3c(n2-c2ccc(C)cc2)CCCCC3)cc1 |  | 12.6 µM (active) |
| CCOc1ccc(S(=O)(=O)NCCC(=O)N2CC=C(c3ccccc3)CC2)cc1 | -5.74% [at 57.5 µM] |  |
| O=C(Nc1nonc1-c1ccc(Cl)cc1)c1ccccc1 | -28.7% [at 57.5 µM] |  |
| CN1C2CCC1/C(=C\c1ccccc1)C(=O)/C2=C\c1ccccc1 |  | 10 µM (active) |
| O=C(NCc1ccco1)c1ccc(-c2cccc(Cl)c2)o1 | -7.88% [at 57.5 µM] |  |
| CC(C)C(=O)NC(c1cccc([N+](=O)[O-])c1)c1ccc2cccnc2c1O (centres undefined) |  | 3.16 µM (active) |
| CN1CCN(C2Cc3cc(Cl)ccc3Sc3cc(F)ccc32)CC1 (centres undefined) | -18.4% |  |
| CC(=O)Nc1ccc(Nc2c3ccccc3nc3ccccc23)cc1 |  | 8.91 µM (active) |
| Cc1ccc2c(c1)-c1c(cnn1CC(=O)N1CCCN(Cc3ccccc3F)C1)CO2 | -15% |  |
| Cc1cc(C)c(C(=O)N2CCCC(N3CCN(c4cccc(C(F)(F)F)c4)CC3)C2)o1 (centres undefined) | -20.6% |  |
| O=C(CN1C(=O)C2CCCCC2C1=O)Nc1nc(-c2ccccn2)cs1 (centres undefined) |  | 17.8 µM (active) |
| CCN(CC)c1nc(-c2ccccn2)nc(-c2ccccc2)c1C#N |  | 5.62 µM (active) |
| Cc1onc(-c2ccccc2)c1C(=O)Nc1ccc(S(=O)(=O)NC(C)(C)C)cc1 | 24.8% [at 57.5 µM] |  |

| Compound | activity change, negative = cytotoxicity | Potency |
| --- | --- | --- |
| Cc1cc(C)c2nc(NNC(=O)c3cc(-c4cccs4)nc4ccccc34)sc2c1 | -23.3% |  |
| CCOC(=O)c1c(C)sc2c1N(C(=O)CN(CC)CC)c1cc(Cl)ccc1S2 |  | 15.8 µM (active) |
| Cc1ccc(Cc2cnc(N3C(=N)SC(C)C3=O)s2)cc1 (centres undefined) | -1.76% |  |
| CCOC(=O)C(C(C)=O)c1c(Br)c(O)c(O)c2c(C(=O)c3ccc(C)cc3)coc12 (centres undefined) |  | 10 µM (active) |
| C/C(=N\NC(=O)c1cc(-c2cccnc2)nc2ccccc12)c1ccc(O)cc1O | 8.79% [at 57.5 µM] |  |
| CC(C)(O)C#Cc1ccc([C@@H]2C[C@H]3CN(c4ccccc4)C(=O)[C@]34CCCN24)s1 |  | 11.2 µM (active) |
| Cc1ccc(NC(=O)CCC(=O)c2cc(C)sc2C)nc1 | -25.1% [at 57.5 µM] |  |
| Cc1sc2cc3c(c(C(=O)c4ccccc4)[n+]2c1C)-c1cccc2cccc-3c12 |  | 10 µM (active) |
| Cc1ccc(S(=O)(=O)c2c(N)n(CC3CCOC3)c3nc4ccccc4nc23)cc1 (centres undefined) | -8.96% |  |
| C/C(=N\NC(=O)c1ccc(CN2CCc3ccccc3C2)cc1)c1ccccc1O | -23.2% |  |
| COCC(=O)OC/C(O)=C(\C#N)c1nc2ccccc2[nH]1 | 9.99% |  |
| CN1C(=O)/C(=C/c2ccccc2F)Sc2ccc(C(=O)N3CCCC3)cc21 | -30% [at 57.5 µM] |  |
| CCn1c2ccccc2c2cc(/C=C(/C#N)C(N)=S)ccc21 | -29.2% |  |
| COC(=O)c1c(NC(=O)c2ccc([N+](=O)[O-])o2)sc2c1CCN(C(C)C)C2 |  | 15.8 µM (active) |
| O=S(=O)([N-]c1nc2ccccc2nc1-[n+]1ccc(Cc2ccccc2)cc1)c1ccc(Br)s1 |  | 3.55 µM (active) |
| CCC(C)n1cnc2c(c1=O)c1nc3ccccc3nc1n2-c1ccc2c(c1)OCCO2 (centres undefined) | 8.96% [at 57.5 µM] |  |
| Nc1ccc(Oc2ccccc2-c2ccccc2)cc1 | 13.4% |  |
| COc1cc2cc(C(=O)NC(C)c3cccc4ccccc34)c(N)nc2cc1OC (centres undefined) | 1.89% |  |
| NC(=O)c1cc([N+](=O)[O-])ccc1NCc1ccc(N)cc1 |  | 22.4 µM (active) |
